Sampled rows, rich in hits. Any-hit rate of the full collection: about 12%.
AmpC inh detg: qHTS Inhibitors of AmpC Beta-Lactamase (assay with detergent). P00811. AmpC hydrolysis of nitrocefin, absorbance 480 nm, 0.01% Triton. Potency, µM (highest dose often 114 µM), actives largely listed as inhibitors. actives 0.041% (n = 370,000); note: nearly all actives have a fitted effect of over 25% in size
Target sequence (P00811 whole entry, looked up): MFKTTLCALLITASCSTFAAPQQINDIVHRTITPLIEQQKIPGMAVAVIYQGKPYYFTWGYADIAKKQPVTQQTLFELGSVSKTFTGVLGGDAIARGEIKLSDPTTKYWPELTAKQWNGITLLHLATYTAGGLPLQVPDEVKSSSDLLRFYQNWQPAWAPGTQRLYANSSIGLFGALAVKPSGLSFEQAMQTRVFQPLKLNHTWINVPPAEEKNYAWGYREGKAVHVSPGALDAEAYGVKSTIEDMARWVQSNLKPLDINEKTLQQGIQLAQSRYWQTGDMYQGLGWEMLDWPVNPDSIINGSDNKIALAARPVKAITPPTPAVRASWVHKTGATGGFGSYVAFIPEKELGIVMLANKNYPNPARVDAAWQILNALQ
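AmpC (5.3 nM in the dispensed reagent) in 20 mM phosphate pH 7.0 with 0.01% (detergent screen) or 0.0001% Triton X-100 was preincubated with compounds for 15 min at room temperature. Nitrocefin was then added from an 800 uM solution, and hydrolysis was followed at 480 nm.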
Pf growth 96h: Primary qHTS for delayed death inhibitors of the malarial parasite plastid, 96 hour incubation; actives 6.9% (n = 320,000); P. falciparum luciferase reporter growth, 96 h; Potency, µM (highest dose often 28.7 µM), most hits filed as inhibitors
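Delayed-death screen, second-generation endpoint: infected erythrocytes, 2% hematocrit, 0.05% parasitemia final; 96 hours at 37 C, 5% CO2; luciferase detection reagent; luminescence decrease equals reduced growth.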
AmpC no deterg: qHTS Inhibitors of AmpC Beta-Lactamase (assay without detergent); AmpC nitrocefin hydrolysis, absorbance 480 nm, 0.0001% Triton; actives 0.52% (n = 330,000); P00811; Potency, µM (titrated, usually from 57.1 µM), usual class: inhibitors; note: nearly all actives have a fitted effect of over 20% in size
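AmpC (5.3 nM in the dispensed reagent) in 20 mM phosphate pH 7.0 with 0.01% (detergent screen) or 0.0001% Triton X-100 was preincubated with compounds for 15 min at room temperature. Nitrocefin was then added from an 800 uM solution, and hydrolysis was followed at 480 nm.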
Sm TGR block: qHTS Assay for the Inhibitors of Schistosoma Mansoni Peroxiredoxins | Schistosoma mansoni thioredoxin glutathione reductase (TGR), Q962Y6 | purified TGR, DTNB reduction, TNB absorbance 405 nm | Potency, µM (top dose mostly 114 µM), usual class: inhibitors | actives 3% (n = 360,000); note: nearly all actives have a fitted effect of over 60% in size
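TGR 20 nM + NADPH 100 uM (dispensed conc.), cpd preinc 15 min RT; start with NADPH (500 uM addition) then DTNB (15 mM addition). Kinetic TNB absorbance, 405 nm filter. Four-parameter Hill fit across titration.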
Pf growth 48h: Primary qHTS for delayed death inhibitors of the malarial parasite plastid, 48 hour incubation | P. falciparum luciferase growth in erythrocytes, 48 h | actives 5.9% (n = 310,000) | Potency, µM (highest dose often 28.7 µM), actives largely listed as inhibitors | AID 504832, 2011
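Growth was read as firefly luciferase luminescence after a 48 h, 37 C, 5% CO2 exposure of compounds to reporter-bearing P. falciparum cultures (0.1% parasitemia, 2% hematocrit final) in Albumax-supplemented RPMI 1640.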
SARS PLpro yeast: qHTS of Yeast-based Assay for SARS-CoV PLP. actives 0.19% (n = 330,000). Potency, µM (series often up to 32.9 µM), actives largely listed as activators. S. cerevisiae expressing SARS-CoV PLpro, growth rescue; calls by dose curve; note: nearly all actives have a fitted effect of over 55% in size
Large screens that a line does not name were inactive; ! = a repeat was not active. Unless noted, calls come from the whole dose curve; as a rule, active = well fitted curve in the direction sought with a large enough effect; inconclusive = small, poorly fitted or top-dose-only effect, or another doubt; inactive = no such curve, though single readings can be large; an effect the other way counts as inactive or inconclusive.

COc1ccc(NC(C)=O)cc1S(=O)(=O)N(C)Cc1c(C)nn(-c2ccccc2)c1C	Pf growth 96h inconclusive, Pf growth 48h inconclusive
CSCCC(NS(=O)(=O)c1ccc2c(c1)oc(=O)n2C)C(=O)NC1CCN(Cc2ccccc2)CC1 (configuration not stated)	Pf growth 96h 1.9µM, Sm TGR block inconclusive
CCOC(=O)c1ccc(NC2=CC(=O)C(=O)c3ccccc32)cc1	Pf growth 48h 5.9µM
COc1ccc(-c2csc(NC(=O)c3ccc(S(=O)(=O)N4CCc5ccccc5C4)cc3)n2)cc1	AmpC inh detg inconclusive, Pf growth 96h inconclusive, AmpC no deterg 8.9µM
CN(C)c1nc(N)nc(-c2nc3ccccc3s2)n1	none (no result: Pf growth 96h)
CCCN1C(=O)S/C(=C\c2ccc(N3CCOCC3)o2)C1=O	Sm TGR block 8.9µM
COc1cccc(CNC(=O)c2ccc3c(c2)sc2nc(-c4ccccc4)cn23)c1OC	none (no result: Pf growth 96h, AmpC no deterg, Pf growth 48h, SARS PLpro yeast)
COc1cc2c(cc1OC)C1O[C@](c3ccsc3)(C2)OC2=C1C(=O)OC1(CCCCC1)C2	Pf growth 96h 1.3µM, Sm TGR block inconclusive, Pf growth 48h inconclusive
CC(=O)Nc1ccc(NC2=CC(=O)c3ccccc3C2=O)cc1	Pf growth 96h 0.59µM, Pf growth 48h inconclusive
CCOC(=O)c1c(NC(C)=O)sc2c(O)c(CN3CCN(CC)CC3)ccc12	AmpC inh detg inconclusive, Pf growth 48h 10µM
COc1cc(C(=O)ON=C2C=C(C)C(=O)C(C)=C2)cc(OC)c1OC	AmpC inh detg inconclusive
NS(=O)(=O)c1ccc(NC(=O)Nc2ccccc2)cc1	none
O=C(Nc1ccc(-c2nc3ccccc3s2)cc1)c1cc(-n2cnnc2)ccc1Cl	Pf growth 96h 7.38µM, Pf growth 48h 9.28µM
CCOP(=O)(OCC)C(C)(C)NC(=O)c1cc([N+](=O)[O-])cc([N+](=O)[O-])c1	Pf growth 96h inconclusive (no result: Pf growth 48h)
O=C(C1CCN(S(=O)(=O)c2ccccc2F)CC1)N1CCCC1	AmpC inh detg inconclusive
Cc1cc(C)c2oc(C(=O)N(Cc3ccccc3)c3ccccn3)cc(=O)c2c1	Pf growth 96h inconclusive, Pf growth 48h 12µM
CCN(CC)CCN1c2ccccc2Sc2ccc3ccccc3c21	Pf growth 96h inconclusive, Pf growth 48h 8.3µM
COc1ccc2c(c1)CCc1c(C(=O)Nc3c(C)nn(Cc4c(Cl)cccc4Cl)c3C)noc1-2	none (no result: Pf growth 96h, AmpC no deterg, Pf growth 48h, SARS PLpro yeast)
CC1=NC(=O)C(N=Nc2ccccc2)N1c1ccccc1 (configuration not stated)	none
CC(C)CC(COCc1ccc(F)cc1)N1CCN(C(=O)c2cccc(C(F)(F)F)c2)CCC1=O (configuration not stated)	Pf growth 96h 13µM, Pf growth 48h inconclusive
CCOC(=O)N1CCN(Cc2nc3c(c(=O)n(C)c(=O)n3C)n2Cc2ccccc2C)CC1	Pf growth 96h inconclusive, Pf growth 48h 10µM
O=C(CSc1c[nH]c2ccccc12)N1CCCc2ccccc21	AmpC inh detg inconclusive, AmpC no deterg 18µM
CSCCC(NS(=O)(=O)c1ccc2c(c1)oc(=O)n2C)C(=O)NC1CCC(C)CC1 (configuration not stated)	AmpC inh detg inconclusive
CC1CN(C)C(C)C/C1=N/Oc1ccccc1[N+](=O)[O-] (configuration not stated)	none
O=C(CCc1c[nH]c2ccccc12)N=Nc1c(O)[nH]c2ccccc12	Pf growth 96h inconclusive, AmpC no deterg 32µM
Cc1cc(C2=NNC(=NC3CC3)SC2)c(C)n1Cc1ccco1	Pf growth 96h inconclusive, SARS PLpro yeast 10µM
CC(C)CCNc1nc2c(S(=O)(=O)c3ccc(Br)cc3)nnn2c2ccsc12	none (no result: Pf growth 96h, AmpC no deterg, Pf growth 48h, SARS PLpro yeast)
COc1cccc(-n2c(SCC(=O)N3CCOCC3)nnc2-c2c[nH]c3ccccc23)c1	Pf growth 96h 10µM (no result: Pf growth 48h)
Cc1cc(C)cc(OCC(=O)N(Cc2ccc(N(C)C)cc2)C2CCS(=O)(=O)C2)c1 (configuration not stated)	none
O=C(O)c1ccccc1C(=O)OCCc1cc2ccccc2c(=O)o1	none
Cn1c(SCC(=O)N2CCN(c3ccccc3)CC2)nnc1-c1c[nH]c2ccccc12	Pf growth 96h 7.4µM (no result: Pf growth 48h)
COc1ccc2c(ccc[n+]2CC(=O)c2ccccc2)c1	none
CCOc1ccc(N2C(=O)C3ON(c4ccccc4)C(c4cccs4)C3C2=O)cc1 (configuration not stated)	Pf growth 48h 12µM
O=C(Nc1ccccc1F)c1ccc(Cn2cc(Cl)cn2)cc1	none
CCOc1ccc(OCCC(=O)N(CCC(C)C)c2c(N)n(Cc3ccccc3)c(=O)[nH]c2=O)cc1	AmpC inh detg inconclusive, Pf growth 48h 10µM (no result: SARS PLpro yeast)
CCCNC(=O)Cn1nc(-c2ccc(C)cc2)c2cnc3ccc(CC)cc3c21	none (no result: Pf growth 96h, AmpC no deterg, Pf growth 48h, SARS PLpro yeast)
CC(C)NC(=O)CSc1nc2ccccc2c(=O)n1Cc1ccc(C(=O)NC(C)C)cc1	none (no result: Pf growth 96h, AmpC no deterg, Pf growth 48h, SARS PLpro yeast)
CCOC(=O)N/N=C(\C)c1ccc(Br)cc1	Pf growth 96h 12µM (no result: Pf growth 48h)
CCC(C)C1=CC(=Nc2c(C)n(C)n(-c3ccccc3)c2=O)C=C(C(C)CC)C1=O (configuration not stated)	none
O=C(CSCc1ccc(F)cc1)N1CCc2c([nH]c3ccccc23)C1c1ccccc1 (configuration not stated)	none (no result: Pf growth 96h, AmpC no deterg, Pf growth 48h, SARS PLpro yeast)
CCC(C)Sc1cccc(-c2nc3ccc(C)cn3c2NCc2ccccc2)c1 (configuration not stated)	Pf growth 96h 13µM, Pf growth 48h 3.3µM
Cn1c(O)c(/C=C2\N=c3ccccc3=C2CCNC(=S)NC2CC2)c(=O)n(C)c1=O	Sm TGR block 5.6µM
CCC(C)[C@H](NC(=O)[C@@H]1Cc2c([nH]c3ccccc23)C2c3ccccc3C(=O)N21)C(=O)N1CCC[C@@H]1C(=O)O (some centres not stated)	AmpC inh detg inconclusive, Pf growth 96h 10µM, Pf growth 48h inconclusive
COC(=O)C(Cc1ccccc1)NC(=O)CNS(=O)(=O)c1ccc(Br)cc1 (configuration not stated)	none
CC(=O)c1cccc(NC(=S)N2CCN(S(=O)(=O)c3ccccc3)CC2)c1	Pf growth 96h 4.1µM, Sm TGR block inconclusive, Pf growth 48h inconclusive, SARS PLpro yeast inconclusive
N#CC(C#N)=Cc1cccnc1	none (no result: Sm TGR block)
CCOC(=O)N1CCN(Cc2nc3c(c(=O)[nH]c(=O)n3C)n2Cc2cc(C)ccc2C)CC1	AmpC inh detg inconclusive, Pf growth 48h 13µM
Cc1cccc(CSc2nc3c(c(-c4cccs4)c2C#N)CN(C)CC3)c1	AmpC inh detg inconclusive, Pf growth 96h inconclusive, Pf growth 48h inconclusive

Compound activity from PubChem.
